Columns and labels:
[1] = target: Ribosomal protein S6 kinase alpha-6 (Homo sapiens) (UniProt Q9UK32); conditions: at 1 µM;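 note: each value is a mean inhibition of RSK4 from a GSK PKIS panel screen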
[2] = target: T1, Serine/threonine-protein kinase Sgk1 (Homo sapiens) (UniProt O00141); conditions: at 0.1 µM
T1 sequence (whole entry): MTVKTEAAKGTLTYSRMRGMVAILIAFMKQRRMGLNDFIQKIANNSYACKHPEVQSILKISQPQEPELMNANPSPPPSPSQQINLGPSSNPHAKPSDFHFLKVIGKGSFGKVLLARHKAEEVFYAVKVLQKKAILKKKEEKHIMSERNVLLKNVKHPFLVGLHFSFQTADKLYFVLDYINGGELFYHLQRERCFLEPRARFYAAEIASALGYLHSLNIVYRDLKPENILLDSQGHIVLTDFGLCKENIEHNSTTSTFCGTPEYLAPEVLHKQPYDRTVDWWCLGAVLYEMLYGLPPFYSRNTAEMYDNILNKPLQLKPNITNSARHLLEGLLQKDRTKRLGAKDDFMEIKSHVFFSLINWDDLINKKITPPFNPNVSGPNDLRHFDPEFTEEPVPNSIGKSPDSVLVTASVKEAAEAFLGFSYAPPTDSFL

[3] = target: T1, Serine/threonine-protein kinase Sgk1 (Homo sapiens); conditions: at 1 µM
[4] = target: T2, Serine/threonine-protein kinase Sgk2 (Homo sapiens) (UniProt Q9HBY8); conditions: at 0.1 µM
T2 sequence (whole entry): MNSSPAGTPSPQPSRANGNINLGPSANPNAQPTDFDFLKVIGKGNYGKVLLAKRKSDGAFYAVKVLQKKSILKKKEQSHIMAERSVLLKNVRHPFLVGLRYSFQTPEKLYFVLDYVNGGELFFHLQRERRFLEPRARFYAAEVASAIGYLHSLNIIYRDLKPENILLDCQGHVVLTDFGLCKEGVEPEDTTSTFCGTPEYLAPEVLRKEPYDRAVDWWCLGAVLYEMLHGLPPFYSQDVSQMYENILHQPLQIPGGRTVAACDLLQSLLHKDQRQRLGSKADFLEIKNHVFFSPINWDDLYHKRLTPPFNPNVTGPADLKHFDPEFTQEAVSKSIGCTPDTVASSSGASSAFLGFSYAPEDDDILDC

[5] = target: T2, Serine/threonine-protein kinase Sgk2 (Homo sapiens); conditions: at 1 µM
[6] = target: T3, Serine/threonine-protein kinase Sgk3 (Homo sapiens) (UniProt Q96BR1); conditions: at 0.1 µM
T3 sequence (whole entry): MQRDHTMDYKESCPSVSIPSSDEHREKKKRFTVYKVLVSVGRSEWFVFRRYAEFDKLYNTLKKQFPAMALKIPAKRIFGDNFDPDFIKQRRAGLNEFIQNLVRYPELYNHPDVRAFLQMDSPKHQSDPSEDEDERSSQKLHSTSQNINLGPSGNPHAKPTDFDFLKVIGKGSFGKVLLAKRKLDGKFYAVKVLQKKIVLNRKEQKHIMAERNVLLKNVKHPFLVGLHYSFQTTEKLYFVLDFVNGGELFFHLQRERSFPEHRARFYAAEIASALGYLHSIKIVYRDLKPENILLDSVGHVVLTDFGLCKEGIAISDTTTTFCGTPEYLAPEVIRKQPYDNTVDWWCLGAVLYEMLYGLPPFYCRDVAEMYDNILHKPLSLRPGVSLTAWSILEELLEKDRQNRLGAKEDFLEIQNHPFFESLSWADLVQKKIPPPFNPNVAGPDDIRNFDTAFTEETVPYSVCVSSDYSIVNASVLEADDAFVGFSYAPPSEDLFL

[7] = target: T3, Serine/threonine-protein kinase Sgk3 (Homo sapiens); conditions: at 1 µM
[8] = target: 5'-AMP-activated protein kinase catalytic subunit alpha-1 (Homo sapiens) (UniProt Q13131); conditions: at 0.1 µM
[9] = target: 5'-AMP-activated protein kinase catalytic subunit alpha-1 (Homo sapiens) (UniProt Q13131); conditions: at 1 µM
[10] = target: 5'-AMP-activated protein kinase catalytic subunit alpha-2 (Homo sapiens) (UniProt P54646); conditions: at 0.1 µM
[11] = target: 5'-AMP-activated protein kinase catalytic subunit alpha-2 (Homo sapiens) (UniProt P54646); conditions: at 1 µM
[12] = target: T4, NUAK family SNF1-like kinase 1 (Homo sapiens) (UniProt O60285); conditions: at 0.1 µM
T4 sequence (whole entry): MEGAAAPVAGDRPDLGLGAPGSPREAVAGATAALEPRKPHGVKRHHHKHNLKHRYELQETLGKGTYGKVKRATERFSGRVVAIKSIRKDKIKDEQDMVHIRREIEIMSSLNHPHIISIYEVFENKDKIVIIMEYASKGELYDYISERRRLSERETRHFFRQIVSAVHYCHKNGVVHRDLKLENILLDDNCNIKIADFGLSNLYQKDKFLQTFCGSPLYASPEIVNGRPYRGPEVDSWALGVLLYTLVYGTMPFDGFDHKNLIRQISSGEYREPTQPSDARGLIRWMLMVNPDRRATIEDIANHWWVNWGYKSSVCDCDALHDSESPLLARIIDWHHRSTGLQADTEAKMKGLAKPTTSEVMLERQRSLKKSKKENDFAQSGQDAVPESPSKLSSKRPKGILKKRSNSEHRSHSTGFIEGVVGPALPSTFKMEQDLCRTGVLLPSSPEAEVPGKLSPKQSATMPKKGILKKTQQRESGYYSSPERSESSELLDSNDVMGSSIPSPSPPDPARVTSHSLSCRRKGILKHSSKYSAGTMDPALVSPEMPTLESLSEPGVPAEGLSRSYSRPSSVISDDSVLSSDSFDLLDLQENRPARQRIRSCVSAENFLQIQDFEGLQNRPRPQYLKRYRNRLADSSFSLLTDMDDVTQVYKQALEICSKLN

[13] = target: T4, NUAK family SNF1-like kinase 1 (Homo sapiens); conditions: at 1 µM
[14] = target: T5, Serine/threonine-protein kinase BRSK1 (Homo sapiens) (UniProt Q8TDC3); conditions: at 0.1 µM
T5 sequence (whole entry): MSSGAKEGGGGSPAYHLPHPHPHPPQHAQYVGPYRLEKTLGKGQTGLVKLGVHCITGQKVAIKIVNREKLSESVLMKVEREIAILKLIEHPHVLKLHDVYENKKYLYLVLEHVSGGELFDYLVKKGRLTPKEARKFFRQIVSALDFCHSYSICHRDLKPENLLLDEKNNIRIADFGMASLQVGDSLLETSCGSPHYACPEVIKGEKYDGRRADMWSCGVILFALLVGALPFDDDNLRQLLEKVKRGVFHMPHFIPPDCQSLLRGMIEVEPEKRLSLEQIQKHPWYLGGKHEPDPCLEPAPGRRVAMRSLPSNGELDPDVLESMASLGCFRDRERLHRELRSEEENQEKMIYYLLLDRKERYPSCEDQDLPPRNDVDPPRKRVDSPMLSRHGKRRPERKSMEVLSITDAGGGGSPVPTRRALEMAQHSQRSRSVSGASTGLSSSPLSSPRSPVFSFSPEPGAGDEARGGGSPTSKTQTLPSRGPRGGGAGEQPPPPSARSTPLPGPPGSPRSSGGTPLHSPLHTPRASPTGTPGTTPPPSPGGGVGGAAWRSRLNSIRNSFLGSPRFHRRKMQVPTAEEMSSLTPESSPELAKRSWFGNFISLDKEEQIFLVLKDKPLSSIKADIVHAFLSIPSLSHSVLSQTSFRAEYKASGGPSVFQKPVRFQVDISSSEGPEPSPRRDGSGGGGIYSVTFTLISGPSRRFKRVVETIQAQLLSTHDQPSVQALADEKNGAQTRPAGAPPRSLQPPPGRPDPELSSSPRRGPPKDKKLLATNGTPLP

[15] = target: T5, Serine/threonine-protein kinase BRSK1 (Homo sapiens); conditions: at 1 µM
[16] = target: T6, Serine/threonine-protein kinase BRSK2 (Homo sapiens) (UniProt Q8IWQ3); conditions: at 0.1 µM
T6 sequence (whole entry): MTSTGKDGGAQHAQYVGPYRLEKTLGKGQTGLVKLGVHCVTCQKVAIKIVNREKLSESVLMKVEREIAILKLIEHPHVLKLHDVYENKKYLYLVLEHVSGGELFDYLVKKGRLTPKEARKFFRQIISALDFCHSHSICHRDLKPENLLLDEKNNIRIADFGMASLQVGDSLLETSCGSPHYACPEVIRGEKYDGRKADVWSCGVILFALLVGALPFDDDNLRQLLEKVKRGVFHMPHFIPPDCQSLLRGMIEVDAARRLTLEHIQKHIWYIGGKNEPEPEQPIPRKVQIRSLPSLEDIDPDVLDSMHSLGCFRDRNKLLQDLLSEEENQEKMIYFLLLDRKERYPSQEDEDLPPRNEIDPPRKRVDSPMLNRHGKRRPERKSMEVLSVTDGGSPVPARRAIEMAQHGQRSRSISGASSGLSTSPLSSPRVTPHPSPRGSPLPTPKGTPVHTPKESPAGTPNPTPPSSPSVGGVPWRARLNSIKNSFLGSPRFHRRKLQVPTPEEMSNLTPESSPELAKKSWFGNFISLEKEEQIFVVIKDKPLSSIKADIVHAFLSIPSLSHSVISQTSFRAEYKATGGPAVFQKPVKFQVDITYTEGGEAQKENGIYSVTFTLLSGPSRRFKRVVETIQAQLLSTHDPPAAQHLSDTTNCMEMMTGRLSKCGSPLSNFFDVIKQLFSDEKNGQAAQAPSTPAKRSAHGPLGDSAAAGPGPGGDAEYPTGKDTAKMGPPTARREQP

[17] = target: T6, Serine/threonine-protein kinase BRSK2 (Homo sapiens); conditions: at 1 µM
[18] = target: Calcium/calmodulin-dependent protein kinase type 1D (Homo sapiens) (UniProt Q8IU85); conditions: at 0.1 µM
[19] = target: Calcium/calmodulin-dependent protein kinase type 1D (Homo sapiens) (UniProt Q8IU85); conditions: at 1 µM
[20] = target: Calcium/calmodulin-dependent protein kinase type II subunit alpha (Homo sapiens) (UniProt Q9UQM7); conditions: at 0.1 µM;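 note: reported values are averages (mean inhibition of CAMK2A)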
Sequence of Calcium/calmodulin-dependent protein kinase type II subunit alpha (Homo sapiens) (Q9UQM7 whole entry): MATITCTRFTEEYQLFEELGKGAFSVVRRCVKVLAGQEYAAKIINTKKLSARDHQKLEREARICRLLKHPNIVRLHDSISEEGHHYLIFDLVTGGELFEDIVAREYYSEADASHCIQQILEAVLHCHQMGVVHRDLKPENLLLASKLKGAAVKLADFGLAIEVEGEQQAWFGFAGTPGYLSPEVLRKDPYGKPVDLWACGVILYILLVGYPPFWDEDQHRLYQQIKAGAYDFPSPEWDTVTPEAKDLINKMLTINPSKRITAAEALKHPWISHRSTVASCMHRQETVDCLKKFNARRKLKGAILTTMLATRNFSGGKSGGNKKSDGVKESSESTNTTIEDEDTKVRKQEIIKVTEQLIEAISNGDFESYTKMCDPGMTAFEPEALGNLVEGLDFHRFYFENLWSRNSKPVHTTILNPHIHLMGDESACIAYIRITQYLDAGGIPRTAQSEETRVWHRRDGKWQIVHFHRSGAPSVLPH

Sequence of 5'-AMP-activated protein kinase catalytic subunit alpha-1 (Homo sapiens) (Q13131 whole entry, looked up): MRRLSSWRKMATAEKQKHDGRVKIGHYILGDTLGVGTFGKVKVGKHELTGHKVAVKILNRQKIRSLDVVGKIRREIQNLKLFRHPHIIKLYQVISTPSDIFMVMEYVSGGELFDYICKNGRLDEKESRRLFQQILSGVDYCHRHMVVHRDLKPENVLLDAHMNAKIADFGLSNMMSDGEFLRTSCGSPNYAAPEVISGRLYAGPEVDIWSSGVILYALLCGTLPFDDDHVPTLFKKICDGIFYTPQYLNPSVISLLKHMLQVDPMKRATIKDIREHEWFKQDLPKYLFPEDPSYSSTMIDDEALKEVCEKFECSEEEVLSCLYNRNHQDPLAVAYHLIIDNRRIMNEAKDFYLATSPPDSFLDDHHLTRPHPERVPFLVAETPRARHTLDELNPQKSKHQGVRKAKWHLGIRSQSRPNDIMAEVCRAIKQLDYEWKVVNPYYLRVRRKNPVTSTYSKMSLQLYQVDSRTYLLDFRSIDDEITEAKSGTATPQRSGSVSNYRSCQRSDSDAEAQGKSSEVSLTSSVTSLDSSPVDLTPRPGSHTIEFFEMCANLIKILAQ
Sequence of Ribosomal protein S6 kinase alpha-6 (Homo sapiens) (Q9UK32 whole entry): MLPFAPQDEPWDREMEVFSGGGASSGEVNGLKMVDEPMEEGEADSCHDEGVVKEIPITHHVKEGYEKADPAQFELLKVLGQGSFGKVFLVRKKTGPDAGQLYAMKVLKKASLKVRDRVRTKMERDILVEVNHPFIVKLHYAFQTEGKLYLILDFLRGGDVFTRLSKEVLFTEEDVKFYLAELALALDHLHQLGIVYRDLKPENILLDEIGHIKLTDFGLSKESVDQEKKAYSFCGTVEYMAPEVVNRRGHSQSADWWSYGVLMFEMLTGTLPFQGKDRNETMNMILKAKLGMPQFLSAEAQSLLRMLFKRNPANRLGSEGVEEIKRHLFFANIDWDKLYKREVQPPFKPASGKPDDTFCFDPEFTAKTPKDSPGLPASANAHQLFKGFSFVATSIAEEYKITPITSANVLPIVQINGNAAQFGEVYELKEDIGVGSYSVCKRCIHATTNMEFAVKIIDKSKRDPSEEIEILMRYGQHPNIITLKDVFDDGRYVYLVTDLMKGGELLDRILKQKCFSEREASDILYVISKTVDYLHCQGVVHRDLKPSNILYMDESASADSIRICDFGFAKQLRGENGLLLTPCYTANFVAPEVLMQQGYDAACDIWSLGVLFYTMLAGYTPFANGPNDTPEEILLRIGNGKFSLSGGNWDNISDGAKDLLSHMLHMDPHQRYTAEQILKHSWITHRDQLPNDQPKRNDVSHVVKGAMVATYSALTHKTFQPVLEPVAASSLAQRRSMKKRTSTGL
Sequence of Calcium/calmodulin-dependent protein kinase type 1D (Homo sapiens) (Q8IU85 whole entry, looked up): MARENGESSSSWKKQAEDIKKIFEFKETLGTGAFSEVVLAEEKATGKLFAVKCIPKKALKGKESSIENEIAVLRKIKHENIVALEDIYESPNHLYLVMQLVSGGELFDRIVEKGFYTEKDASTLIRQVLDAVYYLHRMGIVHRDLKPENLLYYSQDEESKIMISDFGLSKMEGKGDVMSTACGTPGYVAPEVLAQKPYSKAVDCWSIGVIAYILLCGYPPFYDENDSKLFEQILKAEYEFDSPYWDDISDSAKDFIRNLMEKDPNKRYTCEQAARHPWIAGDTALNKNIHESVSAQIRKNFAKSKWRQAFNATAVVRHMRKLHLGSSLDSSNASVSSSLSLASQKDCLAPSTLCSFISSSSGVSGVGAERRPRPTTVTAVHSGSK
Sequence of 5'-AMP-activated protein kinase catalytic subunit alpha-2 (Homo sapiens) (P54646 whole entry, looked up): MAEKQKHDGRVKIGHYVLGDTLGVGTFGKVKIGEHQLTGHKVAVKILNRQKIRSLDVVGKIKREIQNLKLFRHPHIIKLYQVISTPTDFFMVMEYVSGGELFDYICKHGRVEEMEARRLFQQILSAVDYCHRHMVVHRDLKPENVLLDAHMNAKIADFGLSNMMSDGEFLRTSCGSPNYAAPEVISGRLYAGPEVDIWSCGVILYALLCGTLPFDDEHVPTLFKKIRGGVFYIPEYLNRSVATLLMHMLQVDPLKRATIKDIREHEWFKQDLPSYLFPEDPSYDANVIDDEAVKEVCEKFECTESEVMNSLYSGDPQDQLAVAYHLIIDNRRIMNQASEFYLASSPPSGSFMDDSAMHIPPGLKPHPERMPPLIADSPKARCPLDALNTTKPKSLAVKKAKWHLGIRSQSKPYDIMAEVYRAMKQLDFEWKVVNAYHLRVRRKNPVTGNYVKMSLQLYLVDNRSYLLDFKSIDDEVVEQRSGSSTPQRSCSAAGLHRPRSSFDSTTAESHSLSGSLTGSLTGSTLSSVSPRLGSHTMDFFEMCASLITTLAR

Structure (SMILES)	inhibition [1]	inhibition [2]	inhibition [3]	inhibition [4]	inhibition [5]	inhibition [6]	inhibition [7]	inhibition [8]	inhibition [9]	inhibition [10]	inhibition [11]	inhibition [12]	inhibition [13]	inhibition [14]	inhibition [15]	inhibition [16]	inhibition [17]	inhibition [18]	inhibition [19]	inhibition [20]
CCNC(=O)O[C@H]1CN[C@H](C#Cc2cc3ncnc(Nc4ccc(OCc5cccc(F)c5)c(Cl)c4)c3s2)C1	2.88%	2.25%	-0.58%	8.05%	5.53%	4.38%	-0.29%	2.46%	2.35%	0.44%	4.45%	1.68%	6.34%	0.67%	2.32%	2.25%	1.26%	1.21%	2.24%	3.45%
CN1CCC(n2cnc(-c3ccc(F)cc3)c2-c2ccnc(N)n2)CC1	3.17%	2.03%	5.81%	0.15%	7.47%	2.25%	2.99%	2.2%	7.91%	-1.23%	3.56%	-0.55%	5.58%	1.29%	1.45%	1.08%	7.04%	0.79%	1.05%	2.13%
CN1CCC(n2cnc(-c3ccc(F)cc3)c2-c2ccnc(Nc3ccccc3)n2)CC1	2.69%	2.19%	5.36%	3.28%	5.4%	2.89%	3.19%	2.05%	3.64%	-0.33%	2.34%	-2.56%	4.19%	0.59%	0.41%	0.56%	1.93%	0.81%	1.85%	3.46%
CN(C)CCOc1ccc(-c2nc(-c3ccncc3)c(-c3ccc4c(c3)CC/C4=N\O)[nH]2)cc1	2.06%	2.17%	4.78%	2.44%	5.4%	2.89%	4.02%	2.12%	5.29%	-0.6%	2.75%	1.23%	8.79%	-0.13%	1.11%	0.6%	3.51%	0.25%	1.72%	2.79%
COc1cc(N2CCN(C(C)C)CC2)ccc1Nc1nc(Nc2ccc(F)cc2C(N)=O)c2cc[nH]c2n1	54.8%	-0.27%	1.48%	3.52%	-3.53%	0.95%	0.42%	6.33%	33.5%	6.34%	13.2%	66.6%	85%	2.21%	-0.11%	0.22%	1.71%	10.9%	52.8%	9.8%
c1ccc(-c2nc3n(c2-c2ccc4c(c2)OCO4)CCC3)nc1	0.77%	1.69%	3.45%	2.66%	2.94%	2.37%	3.36%	1.01%	2.34%	3.38%	3.64%	4.41%	-1.66%	1.42%	2.54%	1.52%	4.23%	0.16%	0.16%	-0.46%
Cc1ccc(O)cc1Nc1ccnc2cc(-c3ccccn3)ccc12	1.1%	3.35%	0.75%	4.28%	0.49%	4.38%	1.94%	4.22%	4.05%	1.74%	6.05%	4.17%	7.44%	3.63%	5.99%	3.25%	3.89%	1.22%	1.32%	6.72%
COC(=O)Nc1nc2ccc(S(=O)(=O)c3ccc(NC(=O)Nc4cc(C(F)(F)F)ccc4F)cc3)cc2[nH]1	1.27%	3.1%	0.95%	3.28%	0.53%	2.89%	1.57%	1.79%	1.58%	2.21%	3.39%	3.25%	4.84%	3.17%	4.39%	2.33%	2.89%	0.42%	1.45%	3.34%
NS(=O)(=O)c1ccc(Nc2ncc(-c3ccccc3)o2)cc1	4.32%	2.77%	13%	2.15%	10.4%	1.86%	2.86%	4.14%	11.5%	1.03%	9.24%	10.7%	37.2%	1.52%	15.3%	2.58%	17%	0.42%	0.85%	4.27%
CCn1cc(-c2ccnc3[nH]ccc23)c(-c2cccc(NC(=O)Nc3ccc(OCc4ccccc4)cc3)c2)n1	-1.2%	0.59%	-1.2%	-1.32%	-1.47%	-0.3%	-0.15%	1.13%	1.82%	0.63%	2.24%	-0.37%	1.67%	-0.66%	3.32%	1.2%	0.5%	1.03%	4.92%	1.2%
CCc1nn2ncccc2c1-c1ccnc(NC2CC2)n1	1.93%	2.68%	3.56%	0.28%	-2.61%	2.22%	3.01%	1.09%	4.1%	2.14%	2.42%	-1.38%	1.14%	3.05%	1.03%	1.62%	4.01%	1.12%	2.41%	2.89%
Cc1cccc2c1NC(=O)/C2=N\Nc1ccc(S(N)(=O)=O)cc1	2.27%	0.42%	3.23%	2.93%	3.69%	0.3%	-0.24%	2.8%	4.3%	0.95%	4.04%	4.52%	19%	1.12%	3.16%	0.94%	4.49%	0.23%	1.75%	4.56%
CCCN(CCS(C)(=O)=O)Cc1ccc(-c2ccc3ncnc(Nc4ccc(OCc5cccc(F)c5)c(Cl)c4)c3c2)o1	0.41%	0.88%	2.15%	0.16%	-0.86%	2.21%	1.28%	0.05%	1.68%	2.47%	2.91%	-7.52%	4.57%	1.22%	3.8%	1.68%	7.08%	0.15%	1.73%	0.86%

— ChEMBL document CHEMBL1961873, “Compounds: GSK PKIS; Assays: Nanosyn kinase panel” (2012)
